Results taken from PubChem BioAssay (NCATS).
Where “and” joins values, the source holds several entries; their conditions need not be identical. Equal entries are not always repeated. Inconclusive results are not listed. Calls of active or inactive are those of the source. Calls follow the shape of the dose curve; as a rule, active = well fitted curve in the direction sought with a large enough effect; inconclusive = small, poorly fitted or top-dose-only effect, or another doubt; inactive = no such curve, though single readings can be large; an effect the other way counts as inactive or inconclusive.

Assays:
[1] = test system: HEK293; experiment: Cytotoxic Profiling of Annotated Libraries Using Quantitative High-Throughput Screening (AID 1296008); conditions: Five cell lines viability, CellTiter-Glo ATP luminescence, 48-72 h; max response: active compounds read low; also: nearly all actives have a fitted effect of over 60% in size
Procedure, shortened: (§1)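 Cytotoxicity was measured as CellTiter-Glo ATP luminescence, read after 10 min at room temperature. Compound treatment of the cells lasted 48 or 72 hr at 37 degrees Celsius in a qHTS format.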

[2] = test system: HaCat; experiment: as above; conditions: Five cell lines viability, CellTiter-Glo ATP luminescence, 48-72 h; max response: active compounds read low
Procedure, shortened: as §1

[3] = test system: NIH3T3; experiment: as above; conditions: Five cell lines viability, CellTiter-Glo ATP luminescence, 48-72 h; max response: active compounds read low
Procedure, shortened: as §1

[4] = test system: MCC-13; experiment: qHTS assay to identify novel small-molecules to repurpose for Merkel cell carcinoma treatment (AID 1296009); conditions: MCC and control cell lines, CellTiter-Glo viability, 72 h; series mostly up to 46 µM; also: nearly all actives have a fitted effect of over 60% in size
Procedure, shortened: (§2)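 72 hr, 37 degree celsius; NPC 8-pt / MIPE 11-pt dose response; compound pinned in DMSO; CellTiter-Glo, 10 min RT, luminescence; normalized to no-cell and DMSO controls.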

[5] = test system: MKL-1; experiment: as above; conditions: MCC and control cell lines, CellTiter-Glo viability, 72 h; series mostly up to 46 µM
Procedure, shortened: as §2

[6] = test system: MKL-2; experiment: as above; conditions: MCC and control cell lines, CellTiter-Glo viability, 72 h; series mostly up to 46 µM
Procedure, shortened: as §2

[7] = test system: C33A; experiment: Primary qHTS to identify gynecologic anti-cancer compounds using libraries of approved drugs and bioactive compounds (AID 1345084); conditions: Gynecologic cancer cell panel viability, ATPlite luminescence, 48 h; series mostly up to 57.5 µM; also: nearly all actives have a fitted effect of over 55% in size
Procedure, shortened: (§3)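 Cell viability after 48 h drug treatment, ATPlite luminescence readout; five doses.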

[8] = test system: CASKI; experiment: as above; conditions: Gynecologic cancer cell panel viability, ATPlite luminescence, 48 h; series mostly up to 57.5 µM
Procedure, shortened: as §3

[9] = test system: Es-2; experiment: as above; conditions: Gynecologic cancer cell panel viability, ATPlite luminescence, 48 h; series mostly up to 57.5 µM
Procedure, shortened: as §3

[10] = test system: HeLa; experiment: as above; conditions: Gynecologic cancer cell panel viability, ATPlite luminescence, 48 h; series mostly up to 57.5 µM
Procedure, shortened: as §3

[11] = test system: JEG-3; experiment: as above; conditions: Gynecologic cancer cell panel viability, ATPlite luminescence, 48 h; series mostly up to 57.5 µM
Procedure, shortened: as §3

[12] = test system: KB-3-1; experiment: Cytotoxic Profiling of Annotated Libraries Using Quantitative High-Throughput Screening (AID 1296008); conditions: Five cell lines viability, CellTiter-Glo ATP luminescence, 48-72 h; max response: active compounds read low; also: nearly all actives have a fitted effect of over 60% in size
Procedure, shortened: as §1

[13] = test system: MCC-26; experiment: qHTS assay to identify novel small-molecules to repurpose for Merkel cell carcinoma treatment (AID 1296009); conditions: MCC and control cell lines, CellTiter-Glo viability, 72 h; series mostly up to 46 µM; also: nearly all actives have a fitted effect of over 60% in size
Procedure, shortened: as §2

[14] = test system: WaGa; experiment: as above; conditions: MCC and control cell lines, CellTiter-Glo viability, 72 h; series mostly up to 46 µM
Procedure, shortened: as §2

[15] = test system: UISO; experiment: as above; conditions: MCC and control cell lines, CellTiter-Glo viability, 72 h; series mostly up to 46 µM
Procedure, shortened: as §2

[16] = test system: HACAT; experiment: as above; conditions: MCC and control cell lines, CellTiter-Glo viability, 72 h; series mostly up to 44.8 µM
Procedure, shortened: as §2

[17] = test system: Hek293T; experiment: Primary qHTS to identify gynecologic anti-cancer compounds using libraries of approved drugs and bioactive compounds (AID 1345084); conditions: Gynecologic cancer cell panel viability, ATPlite luminescence, 48 h, control line for the selectivity index; series mostly up to 57.5 µM; also: nearly all actives have a fitted effect of over 55% in size
Procedure, shortened: as §3
% is scaled to controls: 0 for no effect and ±100 for the full control effect; potency is read from the fitted curve at half-maximal effect.

CC(C)c1noc(N2CCC(COc3ccc(-c4ccc(S(C)(=O)=O)cc4)nc3)CC2)n1
inactive: max response [2] -15.4% and 4.61% | max response [3] -1.13% and 3.22% | Potency [4] | Potency [5] | Potency [6] | Potency [7] | Potency [8] | Potency [9] | Potency [10] | Potency [11]
active: Potency [1] 7.43 µM and 8.2 µM

CCCCOc1c(C(=O)c2c(F)cc(C)cc2F)cnc2n[nH]cc12
inactive: outcome [12] | Potency [4] | Potency [13] | Potency [5] | Potency [6] | Potency [14] | Potency [7] | Potency [8] | Potency [11]
active: Potency [1] 14.8 µM and 2.59 µM | Potency [3] 16.6 µM | Potency [10] 8.91 µM

Nc1cccc(-c2cc3c(Oc4cccc(O)c4)ncnc3[nH]2)c1
active: Potency [1] 20.9 µM and 18.4 µM | Potency [2] 2.96 µM | Potency [3] 3.72 µM and 4.61 µM | Potency [13] 18.7 µM
inactive: Potency [5] | Potency [15] | Potency [7] | Potency [9] | Potency [11]

CCC1=C[C@@H]2CN(C1)Cc1c([nH]c3ccccc13)[C@@](C(=O)OC)(c1cc3c(cc1OC)N(C)[C@@H]1[C@@](O)(C(=O)OC)[C@H](OC(C)=O)[C@]4(CC)C=CCN5CC[C@]31[C@@H]54)C2
inactive: max response [2] -8.6%
active: Potency [1] 0.0235 µM | Potency [12] 0.0166 µM | Potency [5] 0.0118 µM

O=C(CCCCCCNC(=O)c1cnc(N(c2ccccc2)c2ccccc2)nc1)NO
active: Potency [1] 13.2 µM and 7.31 µM | Potency [2] 16.6 µM | Potency [12] 11.8 µM and 8.2 µM | Potency [5] 9.35 µM | Potency [6] 5.9 µM | Potency [14] 2.96 µM | Potency [10] 11.2 µM | Potency [11] 15.8 µM

COC(=O)C[C@](O)(CCCC(C)(C)O)C(=O)O[C@@H]1C(OC)=C[C@]23CCCN2CCc2cc4c(cc2[C@H]13)OCO4
inactive: max response [1] -7.61% | outcome [2] | max response [3] 2.2% | Potency [16] | Potency [4] | Potency [5] | Potency [6] | Potency [15] | Potency [14]

COC(=O)[C@]12CCC(C)(C)C[C@@H]1[C@@H]1C(=O)C=C3[C@@]4(C)C=C(C#N)C(=O)C(C)(C)[C@@H]4CC[C@@]3(C)[C@]1(C)CC2
inactive: Potency [5]
active: Potency [1] 2.96 µM | Potency [2] 4.18 µM | Potency [12] 1.18 µM

CC(C)C[C@H](NC(=O)CNC(=O)c1cc(Cl)ccc1Cl)B(O)O
active: Potency [1] 1.18 µM | Potency [2] 3.72 µM | Potency [3] 0.662 µM | Potency [13] 0.526 µM | Potency [5] 0.743 µM | Potency [6] 0.264 µM | Potency [15] 0.59 µM | Potency [14] 0.296 µM

Cc1ccc(S(=O)(=O)Nc2cc(Cl)ccc2C(=O)Nc2nc(-c3ccccc3)cs2)cc1
inactive: outcome [2] | max response [12] -7.08% | Potency [16] | Potency [4] | Potency [13] | Potency [5] | Potency [6] | Potency [14]
active: Potency [1] 11.8 µM

CN1CCN(c2cc(C(=O)Nc3ccc4c(c3)-c3c(c(C(N)=O)nn3-c3ccc(F)cc3)CC4)c(Cl)cn2)CC1
inactive: outcome [2] | Potency [16] | Potency [4] | Potency [13] | Potency [15] | Potency [14]
active: Potency [1] 20.9 µM | Potency [5] 26.4 µM | Potency [6] 26.4 µM

COC(=O)Nc1nc2ccc(C(=O)c3ccc(F)cc3)cc2[nH]1
active: Potency [1] 590 nM and 820 nM | Potency [12] 833 nM and 1.46 µM | Potency [9] 8.91 µM | Potency [10] 3.98 µM
inactive: outcome [2] | Potency [16] | Potency [7]

CC(C)=CCCC(C)=CCCC(C)=CCSc1ccccc1C(=O)O
active: Potency [1] 1.66 µM | Potency [12] 4.69 µM | Potency [3] 14.8 µM

C=CC(=O)Nc1cc2c(Nc3ccc(F)c(Cl)c3)ncnc2cc1C#CC(C)(C)N1CCN(C)CC1
active: Potency [1] 2.96 µM | Potency [2] 2.09 µM | Potency [4] 11.8 µM | Potency [13] 10.5 µM | Potency [5] 6.62 µM | Potency [15] 7.43 µM | Potency [14] 5.26 µM

O=C(Cc1ccc(-c2ccc(OCCN3CCOCC3)cc2)cn1)NCc1ccccc1
inactive: outcome [2] | Potency [16] | Potency [8]
active: Potency [1] 14.8 nM and 184 nM | Potency [12] 26.4 nM and 731 nM | Potency [4] 0.0469 µM | Potency [15] 0.0469 µM | Potency [9] 1.58 µM | Potency [10] 1.58 µM

COc1cc(C)c(Sc2cnc(NC(=O)c3ccc(CNC(C)C(C)C)cc3)s2)cc1C(=O)N1CCN(C(C)=O)CC1 (stereo not drawn)
inactive: Potency [6] | Potency [7] | Potency [9] | Potency [17] | Potency [11]
active: Potency [1] 14.8 µM and 11.6 µM | Potency [2] 5.9 µM | Potency [3] 13.2 µM and 13 µM | Potency [15] 18.7 µM
